Drawing on ChEMBL document CHEMBL3988442, “University of Dundee, Small-Polar-MMV Screening Library” (2021), this text covers Percent Effect for six compounds.

Each structure is given as a SMILES string. For part of these data: Entries with a potency or affinity are not part of this list.

Holding throughout (design): scale not given: direction of the effect not stated beside the values
For test [1], the target named is Protein translocase subunit SecA (Escherichia coli (strain K12)) (UniProt P10408). Nature of the test: Assay to Identify E. coli SecA ATPase Inhibitors. The test is classed as functional. To be noted: 30 µM.
Test [2] has as its target T1, Ubiquitin-activating enzyme e1, putative (Leishmania donovani (strain BPK282A1)) (UniProt E9BSI1).
T1 sequence (whole entry): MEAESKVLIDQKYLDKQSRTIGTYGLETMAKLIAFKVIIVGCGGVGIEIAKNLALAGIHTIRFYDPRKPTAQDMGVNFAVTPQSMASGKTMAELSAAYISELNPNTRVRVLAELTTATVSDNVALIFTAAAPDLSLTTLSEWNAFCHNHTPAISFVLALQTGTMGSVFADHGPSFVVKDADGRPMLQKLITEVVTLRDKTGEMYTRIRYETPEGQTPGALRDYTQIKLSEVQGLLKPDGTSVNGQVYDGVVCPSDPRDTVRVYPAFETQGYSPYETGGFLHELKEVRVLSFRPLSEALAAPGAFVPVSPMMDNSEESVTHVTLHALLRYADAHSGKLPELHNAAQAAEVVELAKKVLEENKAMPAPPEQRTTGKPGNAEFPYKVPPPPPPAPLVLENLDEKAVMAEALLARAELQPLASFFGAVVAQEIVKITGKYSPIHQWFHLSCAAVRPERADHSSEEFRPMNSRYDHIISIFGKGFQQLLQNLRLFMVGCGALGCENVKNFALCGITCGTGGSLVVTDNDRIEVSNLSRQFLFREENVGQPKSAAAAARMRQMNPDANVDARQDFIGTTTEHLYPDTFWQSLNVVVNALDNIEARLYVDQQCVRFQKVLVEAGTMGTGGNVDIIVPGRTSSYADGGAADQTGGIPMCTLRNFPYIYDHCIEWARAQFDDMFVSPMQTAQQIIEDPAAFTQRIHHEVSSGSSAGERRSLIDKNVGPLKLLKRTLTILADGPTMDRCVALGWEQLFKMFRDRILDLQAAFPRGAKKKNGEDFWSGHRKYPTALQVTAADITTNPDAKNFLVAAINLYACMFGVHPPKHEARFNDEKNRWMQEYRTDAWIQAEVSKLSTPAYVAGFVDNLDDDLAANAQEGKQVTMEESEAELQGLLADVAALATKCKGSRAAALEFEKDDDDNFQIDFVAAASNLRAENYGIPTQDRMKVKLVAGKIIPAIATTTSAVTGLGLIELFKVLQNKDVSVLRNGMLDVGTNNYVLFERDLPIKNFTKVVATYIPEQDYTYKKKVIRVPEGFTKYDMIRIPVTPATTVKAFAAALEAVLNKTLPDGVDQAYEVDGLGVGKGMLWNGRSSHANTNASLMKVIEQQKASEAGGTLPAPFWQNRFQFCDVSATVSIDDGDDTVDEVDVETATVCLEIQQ
Nature of the test: Leishmania donovani Ubiquitin Activating Enzyme (LdE1). The class given is functional. Particulars: 30 µM.

The target in test [3] is T2, Aspartate--tRNA(Asp/Asn) ligase (Mycobacterium tuberculosis (strain ATCC 25618 / H37Rv)) (UniProt P9WFW3). Note: in the data most compounds retested in dose-response had high values.
T2 sequence (whole entry): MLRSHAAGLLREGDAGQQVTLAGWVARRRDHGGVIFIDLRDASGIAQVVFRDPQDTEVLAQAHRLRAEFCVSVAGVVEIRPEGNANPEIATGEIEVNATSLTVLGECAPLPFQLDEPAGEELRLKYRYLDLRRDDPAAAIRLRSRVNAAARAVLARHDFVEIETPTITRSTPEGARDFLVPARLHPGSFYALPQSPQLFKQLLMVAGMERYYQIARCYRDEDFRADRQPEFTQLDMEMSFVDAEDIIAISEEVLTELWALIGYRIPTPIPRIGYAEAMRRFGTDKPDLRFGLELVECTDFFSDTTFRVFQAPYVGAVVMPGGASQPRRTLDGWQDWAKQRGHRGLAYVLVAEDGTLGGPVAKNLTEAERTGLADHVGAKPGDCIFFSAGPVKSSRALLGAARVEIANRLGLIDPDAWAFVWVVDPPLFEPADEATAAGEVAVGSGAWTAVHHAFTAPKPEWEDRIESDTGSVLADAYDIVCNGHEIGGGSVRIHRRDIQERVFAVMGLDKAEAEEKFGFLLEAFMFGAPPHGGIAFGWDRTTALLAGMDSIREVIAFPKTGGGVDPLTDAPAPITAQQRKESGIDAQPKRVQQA
Nature of the test: Assay for Asp RNA synthetase-1 from Mycobacterium tuberculosis. The test is classed as functional. To be noted: 30 µM.

Test [4] addresses Sialic acid-binding Ig-like lectin 9 (Homo sapiens) (UniProt Q9Y336). The experiment in a line: Hs-Siglec9 ALPHAscreen SOP 20170721. To be noted: 10 µM. (In Alpha technology, singlet oxygen from a donor bead excites a nearby acceptor bead.)
In the next test the test system is Trypanosoma cruzi. Nature of the test: Trypanosoma cruzi phosphomannomutase and mannose-1-phosphate guanylyltransferase assay. Particulars: 10 µM. The class given is functional.
In test [5] the target is T3, Arginase-2, mitochondrial (Homo sapiens) (UniProt P78540).
T3 sequence (whole entry): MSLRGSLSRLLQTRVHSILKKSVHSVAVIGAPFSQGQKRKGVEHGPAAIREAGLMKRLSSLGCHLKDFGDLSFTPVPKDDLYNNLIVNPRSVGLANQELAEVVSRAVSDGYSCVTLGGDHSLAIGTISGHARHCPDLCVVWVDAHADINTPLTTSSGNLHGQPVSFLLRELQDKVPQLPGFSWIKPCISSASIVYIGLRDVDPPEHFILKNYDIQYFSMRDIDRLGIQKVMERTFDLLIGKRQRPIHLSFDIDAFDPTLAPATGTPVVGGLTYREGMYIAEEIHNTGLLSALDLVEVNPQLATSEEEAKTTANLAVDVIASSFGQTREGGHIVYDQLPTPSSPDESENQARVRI
Nature of the test: in vitro enzyme assay to detect the production of urea directly proportional to the activity of Arginase II. Note: in the data most compounds retested in dose-response had high values. The test is classed as functional. To be noted: 33.3 µM.

The target of test [6] is T4, Proteasome subunit beta (Trypanosoma cruzi) (UniProt O96673).
T4 sequence (whole entry): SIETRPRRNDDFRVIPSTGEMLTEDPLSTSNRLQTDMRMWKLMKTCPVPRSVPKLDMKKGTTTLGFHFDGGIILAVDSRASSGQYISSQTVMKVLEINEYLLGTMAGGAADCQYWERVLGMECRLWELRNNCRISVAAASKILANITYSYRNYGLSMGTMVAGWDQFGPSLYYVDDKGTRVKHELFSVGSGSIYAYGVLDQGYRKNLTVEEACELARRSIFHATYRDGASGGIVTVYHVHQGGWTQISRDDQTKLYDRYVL
The experiment in a line: Trypanosoma cruzi proteasome chymotrypsin-like activity (TcProtChymo) assay. Note: in the data most compounds retested in dose-response had high values. The test is classed as functional. To be noted: 9.37 µM.

For the next test, the species on record is Homo sapiens. The experiment in a line: To identify inhibition of the IFN signalling (Jak-Stat) pathway via expression of an eGFP reporter gene under the control of an IFN-stimulated response element (ISRE) containing MxA promoter. The class given is functional. Particulars: 30 µM. For orientation: A reporter such as luciferase makes a cellular process visible.

Test [7] has as its target Shiga toxin 2 (Escherichia coli O157:H7) (UniProt P09385+P09386). Nature of the test: E. coli 0.157:H7 Shiga Toxin SOP - stx2 screening assay. The class given is functional. To be noted: 30 µM.
Test [8] addresses T5, Tyrosyl-tRNA synthetase, putative (Trypanosoma cruzi (strain CL Brener)) (UniProt Q4DSP6).
T5 sequence (whole entry): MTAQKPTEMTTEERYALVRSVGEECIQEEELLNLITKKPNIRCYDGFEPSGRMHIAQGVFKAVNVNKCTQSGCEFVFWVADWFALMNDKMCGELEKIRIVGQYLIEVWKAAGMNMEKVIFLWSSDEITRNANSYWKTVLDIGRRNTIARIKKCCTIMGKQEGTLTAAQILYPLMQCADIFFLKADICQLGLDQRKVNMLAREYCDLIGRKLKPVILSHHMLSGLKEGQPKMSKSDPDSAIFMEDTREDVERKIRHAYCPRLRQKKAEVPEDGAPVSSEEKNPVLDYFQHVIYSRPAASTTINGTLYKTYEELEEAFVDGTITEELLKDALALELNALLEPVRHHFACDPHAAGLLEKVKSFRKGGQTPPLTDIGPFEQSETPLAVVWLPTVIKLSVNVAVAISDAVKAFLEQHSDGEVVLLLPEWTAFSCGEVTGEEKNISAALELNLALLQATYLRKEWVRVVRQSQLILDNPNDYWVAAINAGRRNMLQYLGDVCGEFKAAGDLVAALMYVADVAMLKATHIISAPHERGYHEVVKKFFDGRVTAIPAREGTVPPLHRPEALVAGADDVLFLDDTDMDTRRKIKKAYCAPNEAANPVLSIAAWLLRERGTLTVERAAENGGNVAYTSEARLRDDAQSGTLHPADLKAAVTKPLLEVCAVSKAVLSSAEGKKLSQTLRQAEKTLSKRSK
The experiment in a line: Trypanosoma cruzi tyrosyl tRNA synthetase (TcYRS) _High Tyrosine SOP. Note: in the data most compounds retested in dose-response had high values. The class given is functional. To be noted: 30 µM.

Test [9] addresses T5, Tyrosyl-tRNA synthetase, putative (Trypanosoma cruzi (strain CL Brener)). The experiment in a line: Trypanosoma cruzi tyrosyl tRNA synthetase (TcYRS) SOP. The class given is functional. To be noted: 30 µM.
For test [10], the target named is Chromo domain-containing protein 1 (Saccharomyces cerevisiae (strain ATCC 204508 / S288c) (Baker's yeast)) (UniProt P32657). The experiment in a line: ScCHD-1 Enzyme Inhibition Assay. Note: in the data most compounds retested in dose-response had high values. The test is classed as functional. To be noted: 30 µM.
Chain of Chromo domain-containing protein 1 (Saccharomyces cerevisiae (strain ATCC 204508 / S288c) (Baker's yeast)) (P32657 whole entry, the tested form may be a part): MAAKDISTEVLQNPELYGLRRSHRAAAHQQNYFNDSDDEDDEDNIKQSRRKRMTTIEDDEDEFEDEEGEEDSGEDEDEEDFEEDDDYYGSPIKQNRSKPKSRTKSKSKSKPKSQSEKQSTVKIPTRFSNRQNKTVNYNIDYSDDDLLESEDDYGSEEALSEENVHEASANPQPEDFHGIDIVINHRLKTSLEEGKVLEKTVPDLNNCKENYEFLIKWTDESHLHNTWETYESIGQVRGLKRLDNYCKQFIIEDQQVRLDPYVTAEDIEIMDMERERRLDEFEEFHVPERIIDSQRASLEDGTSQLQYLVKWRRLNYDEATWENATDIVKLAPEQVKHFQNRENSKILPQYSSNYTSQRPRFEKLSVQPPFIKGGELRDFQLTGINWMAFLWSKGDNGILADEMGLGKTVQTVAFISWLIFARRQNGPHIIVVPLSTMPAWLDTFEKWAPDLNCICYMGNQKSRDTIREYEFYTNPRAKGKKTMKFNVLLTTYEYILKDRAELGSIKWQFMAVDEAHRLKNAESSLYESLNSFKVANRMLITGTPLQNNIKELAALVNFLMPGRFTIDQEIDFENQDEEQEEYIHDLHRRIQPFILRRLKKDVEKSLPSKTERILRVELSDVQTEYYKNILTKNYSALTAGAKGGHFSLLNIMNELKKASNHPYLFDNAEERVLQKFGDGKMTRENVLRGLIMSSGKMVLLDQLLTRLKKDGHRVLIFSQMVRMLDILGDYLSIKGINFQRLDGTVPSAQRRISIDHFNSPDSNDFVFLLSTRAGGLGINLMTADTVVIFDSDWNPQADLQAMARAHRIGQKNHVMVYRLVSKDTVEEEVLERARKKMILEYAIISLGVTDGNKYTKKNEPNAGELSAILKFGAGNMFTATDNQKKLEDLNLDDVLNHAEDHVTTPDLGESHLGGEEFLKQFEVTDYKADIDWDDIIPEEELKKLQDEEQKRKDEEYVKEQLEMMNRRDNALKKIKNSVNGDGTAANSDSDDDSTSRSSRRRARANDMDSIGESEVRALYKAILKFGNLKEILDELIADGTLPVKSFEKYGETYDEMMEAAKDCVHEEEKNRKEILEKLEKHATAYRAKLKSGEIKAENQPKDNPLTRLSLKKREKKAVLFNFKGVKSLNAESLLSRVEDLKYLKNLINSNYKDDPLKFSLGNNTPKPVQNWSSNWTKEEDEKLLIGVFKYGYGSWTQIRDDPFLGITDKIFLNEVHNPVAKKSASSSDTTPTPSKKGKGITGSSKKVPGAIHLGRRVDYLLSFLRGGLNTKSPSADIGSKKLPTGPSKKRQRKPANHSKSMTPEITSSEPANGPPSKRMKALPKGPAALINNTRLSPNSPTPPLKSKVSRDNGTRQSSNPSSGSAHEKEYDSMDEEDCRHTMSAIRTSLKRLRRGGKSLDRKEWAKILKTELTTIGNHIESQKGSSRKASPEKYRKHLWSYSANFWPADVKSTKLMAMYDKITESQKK

Chain of Protein translocase subunit SecA (Escherichia coli (strain K12)) (P10408 whole entry): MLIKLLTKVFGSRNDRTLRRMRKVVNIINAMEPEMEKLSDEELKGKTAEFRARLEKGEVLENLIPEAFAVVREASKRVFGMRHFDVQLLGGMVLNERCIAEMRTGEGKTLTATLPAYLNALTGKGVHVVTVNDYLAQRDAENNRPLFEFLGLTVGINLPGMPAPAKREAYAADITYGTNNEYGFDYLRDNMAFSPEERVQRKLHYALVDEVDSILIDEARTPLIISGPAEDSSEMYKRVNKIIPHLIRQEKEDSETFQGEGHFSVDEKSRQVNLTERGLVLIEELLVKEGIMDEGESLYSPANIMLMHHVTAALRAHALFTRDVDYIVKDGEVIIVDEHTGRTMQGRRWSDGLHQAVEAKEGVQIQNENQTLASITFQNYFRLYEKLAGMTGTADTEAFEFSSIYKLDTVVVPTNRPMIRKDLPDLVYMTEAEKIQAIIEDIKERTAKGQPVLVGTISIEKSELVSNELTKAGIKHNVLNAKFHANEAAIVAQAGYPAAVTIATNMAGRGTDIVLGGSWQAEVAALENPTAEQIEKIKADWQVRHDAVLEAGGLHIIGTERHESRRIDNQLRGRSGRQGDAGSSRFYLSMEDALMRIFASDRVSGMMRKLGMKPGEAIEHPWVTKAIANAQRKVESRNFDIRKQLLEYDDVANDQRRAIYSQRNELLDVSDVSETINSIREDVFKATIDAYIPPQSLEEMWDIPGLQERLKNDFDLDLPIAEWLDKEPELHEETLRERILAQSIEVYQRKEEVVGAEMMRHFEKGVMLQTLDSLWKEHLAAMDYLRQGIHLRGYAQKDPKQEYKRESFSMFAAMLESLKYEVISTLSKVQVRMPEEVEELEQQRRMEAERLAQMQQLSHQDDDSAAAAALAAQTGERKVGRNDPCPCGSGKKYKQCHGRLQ
Chain of Sialic acid-binding Ig-like lectin 9 (Homo sapiens) (Q9Y336 whole entry): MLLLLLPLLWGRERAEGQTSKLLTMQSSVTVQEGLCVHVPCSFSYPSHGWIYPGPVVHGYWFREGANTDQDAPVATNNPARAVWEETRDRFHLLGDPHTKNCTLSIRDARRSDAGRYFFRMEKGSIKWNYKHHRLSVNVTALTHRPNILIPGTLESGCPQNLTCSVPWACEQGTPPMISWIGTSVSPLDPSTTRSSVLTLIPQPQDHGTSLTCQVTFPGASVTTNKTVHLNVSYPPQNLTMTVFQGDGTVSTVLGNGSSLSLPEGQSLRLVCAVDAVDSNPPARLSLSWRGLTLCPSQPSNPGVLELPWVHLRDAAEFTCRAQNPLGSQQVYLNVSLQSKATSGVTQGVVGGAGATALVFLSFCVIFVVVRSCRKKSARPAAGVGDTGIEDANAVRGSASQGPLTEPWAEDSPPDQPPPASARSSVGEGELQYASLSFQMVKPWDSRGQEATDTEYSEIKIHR

For the compound `COCC1CC2(CCN(Cc3ccccn3)CC2)CN1C(C)C` (configuration not stated), the Percent Effect is -6.44% in test [1]; 6.49% in [2]; 4.1% in [3]; 6.75% in test [4]; 7.11% with Trypanosoma cruzi; -8.1% in test [5]. The Percent Effect in test [6] was 7.5%; in the test listed under Homo sapiens, 2.62%; in [7] it was -1.31%; in [8] it was 3.68%; in test [9], 12.8%; in test [10], 2.02%.
Consider `COCC(=O)NC1CC2(CCN(CCF)CC2)Oc2ccccc21` (configuration not stated), for which the Percent Effect in test [1] is -7.73%; in test [2], 1.3%; in test [3], -6.51%; in [4], -0.183%; with Trypanosoma cruzi it was -2.63%; in test [5], 1.37%. Further, the Percent Effect was 8.67% in test [6]; 16.2% in the test listed under Homo sapiens; 6.84% in test [7]; 0% in test [8]; -2.5% in test [9]; -22.9% in [10].
On to `NCC1[C@H]2CN(CCc3ccccc3)C[C@@H]12` (some centres not stated), for which the Percent Effect is -7.01% in test [1]; 14.3% in [2]; 2.14% in test [3]; -1.73% in test [4]; -4.5% in the test on Trypanosoma cruzi; -1.37% in [5]. For the same compound, the Percent Effect in test [6] is 11.1%; in the test filed under Homo sapiens it was 15.4%; in test [7], -0.684%; in test [8], 6.76%; in [9], 0%; in [10], -10.2%.
For `Cc1noc(C)c1CN1CCO[C@H]2CNC[C@H]21`, the Percent Effect in test [1] is -3.48%; in test [2], 9.09%; in [3] it was 7.37%; in [4], -4.93%; in the test with Trypanosoma cruzi it was -4.19%; in test [5], -2.02%. In addition, the Percent Effect was 20% in test [6]; 8.41% in the test filed under Homo sapiens; 2.96% in test [7]; 0.526% in test [8]; 7.69% in [9]; -4.21% in test [10].
Consider `COc1ccc(C)cc1CC(=O)N1CCN(CC(C)O)CC1` (configuration not stated), for which the Percent Effect in test [1] was -3.62%; in test [2] it was 15.6%; in [3], 3.12%; in test [4], 6.85%; in the test with Trypanosoma cruzi, 5.6%; in test [5], -5.53%. For the same compound, the Percent Effect is 8.07% in test [6]; 0.0446% in the test filed under Homo sapiens; -20.5% in [7]; 4.9% in [8]; 18.8% in [9]; -7.21% in test [10].
Turning to `O=C(NCC(F)(F)F)C1=NOC2(CCCNC2)C1` (configuration not stated), the Percent Effect in test [1] was -8.38%; in [2], 3.9%; in [3] it was 1.78%; in test [4] it was 4%; in the test on Trypanosoma cruzi, -3.21%; in [5], -4.86%. Moreover, the Percent Effect is 4.15% in [6]; -6.57% in the test listed under Homo sapiens; 13.8% in [7]; 4.74% in test [8]; 2.56% in test [9]; -0.335% in [10].
